Drawing on PubChem BioAssay (NCATS), this text covers max response, outcome and Potency for 14 compounds.

Values joined by “and” are separate entries in the source; they are usually repeats but may differ in a detail not shown here. Equal entries are not always repeated. Inconclusive results are not listed. Some structures have more than one record in an assay (separate samples or runs), and their calls can disagree. Active and inactive are the calls of the source. Calls follow the shape of the dose curve; as a rule, active = well fitted curve in the direction sought with a large enough effect; inconclusive = small, poorly fitted or top-dose-only effect, or another doubt; inactive = no such curve, though single readings can be large; an effect the other way counts as inactive or inconclusive.

In experiment [1] the test system is NIH3T3. The experiment can be described thus: Cytotoxic Profiling of Annotated Libraries Using Quantitative High-Throughput Screening (AID 1296008). Also: nearly all actives have a fitted effect of over 60% in size. The settings on record: Five cell lines viability, CellTiter-Glo ATP luminescence, 48-72 h; max response: stronger effect = lower value. The method in brief: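 Compounds were pin-transferred onto cells and incubated 48 or 72 hr at 37 degree Celsius, 95% humidity. CellTiter-Glo was added, plates sat 10 min at room temperature, then ATP-coupled luminescence was imaged as the viability read-out.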

Experiment [2] concerns HACAT. The experiment can be described thus: qHTS assay to identify novel small-molecules to repurpose for Merkel cell carcinoma treatment (AID 1296009). Also: nearly all actives have a fitted effect of over 60% in size. Also: potency is read from the fitted curve at half-maximal effect. The settings on record: MCC and control cell lines, CellTiter-Glo viability, 72 h; at 44.8 µM (top of the series) unless noted. The method in brief:
(§1)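 Cells exposed to NPC (8-point) and MIPE (11-point) compound dilutions for 72 hr at 37 degree celsius; viability read by CellTiter-Glo luminescence, normalized to no-cell and DMSO in-plate controls.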

The subject of experiment [3] is MCC-13. Described as above. The settings on record: MCC and control cell lines, CellTiter-Glo viability, 72 h; series mostly up to 46 µM. The method in brief:
as §1

In experiment [4] the test system is MKL-1. The description is as above. The settings on record: MCC and control cell lines, CellTiter-Glo viability, 72 h; series mostly up to 46 µM. An outline of the steps:
as §1

The subject of experiment [5] is MKL-2. Described as above. The settings on record: MCC and control cell lines, CellTiter-Glo viability, 72 h; series mostly up to 46 µM. The method in brief:
as §1

In experiment [6] the test system is UISO. The experiment is described as above. The note with it: MCC and control cell lines, CellTiter-Glo viability, 72 h; series mostly up to 46 µM. An outline of the steps:
as §1

Experiment [7] has as its system WaGa. Described as above. The note with it: MCC and control cell lines, CellTiter-Glo viability, 72 h; series mostly up to 46 µM. An outline of the steps:
as §1

Experiment [8] has as its system C33A. The experiment is described as follows: Primary qHTS to identify gynecologic anti-cancer compounds using libraries of approved drugs and bioactive compounds (AID 1345084). Also: nearly all actives have a fitted effect of over 55% in size. The settings on record: Gynecologic cancer cell panel viability, ATPlite luminescence, 48 h; series mostly up to 57.5 µM. The method in brief: (§2)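 48 h compound exposure at 37 C, 5% CO2; five-point qHTS. ATPlite luminescence readout of cell ATP.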

The subject of experiment [9] is CASKI. Described as above. The settings on record: Gynecologic cancer cell panel viability, ATPlite luminescence, 48 h; series mostly up to 57.5 µM. The method in brief:
as §2

In experiment [10] the test system is Es-2. The description is as above. The note with it: Gynecologic cancer cell panel viability, ATPlite luminescence, 48 h; series mostly up to 57.5 µM. An outline of the steps: as §2
Experiment [11] relates to HeLa. The experiment is described as above. The note with it: Gynecologic cancer cell panel viability, ATPlite luminescence, 48 h; series mostly up to 57.5 µM. An outline of the steps: as §2
Experiment [12] relates to Hek293T. Described as above. The settings on record: Gynecologic cancer cell panel viability, ATPlite luminescence, 48 h, control line for the selectivity index; series mostly up to 57.5 µM. An outline of the steps:
as §2

Experiment [13] has as its system JEG-3. The description is as above. The settings on record: Gynecologic cancer cell panel viability, ATPlite luminescence, 48 h; series mostly up to 57.5 µM. An outline of the steps: as §2
For experiment [14], the system named is OV90. Described as above. The settings on record: Gynecologic cancer cell panel viability, ATPlite luminescence, 48 h; series mostly up to 57.5 µM. An outline of the steps: as §2
Experiment [15] deals with PA-1. Described as above. The settings on record: Gynecologic cancer cell panel viability, ATPlite luminescence, 48 h; series mostly up to 57.5 µM. The method in brief: as §2
The subject of experiment [16] is SKOV3. The description is as above. The settings on record: Gynecologic cancer cell panel viability, ATPlite luminescence, 48 h; series mostly up to 57.5 µM. An outline of the steps: as §2
The test system of experiment [17] is MCC-26. The experiment is described as follows: qHTS assay to identify novel small-molecules to repurpose for Merkel cell carcinoma treatment (AID 1296009). Also: nearly all actives have a fitted effect of over 60% in size. Also: potency is read from the fitted curve at half-maximal effect. The note with it: MCC and control cell lines, CellTiter-Glo viability, 72 h; series mostly up to 46 µM. An outline of the steps: as §1
For experiment [18], the system named is CAOV3. The experiment is described as follows: Primary qHTS to identify gynecologic anti-cancer compounds using libraries of approved drugs and bioactive compounds (AID 1345084). Also: nearly all actives have a fitted effect of over 55% in size. The note with it: Gynecologic cancer cell panel viability, ATPlite luminescence, 48 h; series mostly up to 57.5 µM. An outline of the steps: as §2
For experiment [19], the system named is NIH3T3. The experiment can be described thus: qHTS assay to identify novel small-molecules to repurpose for Merkel cell carcinoma treatment (AID 1296009). Also: nearly all actives have a fitted effect of over 60% in size. Also: potency is read from the fitted curve at half-maximal effect. The note with it: MCC and control cell lines, CellTiter-Glo viability, 72 h; at 44.8 µM (top of the series) unless noted. The method in brief: as §1
% is scaled to controls: 0 for no effect and ±100 for the full control effect.

Turning to `Cc1ccc(N(CC2=NCCN2)c2cccc(O)c2)cc1`, the max response in experiment [1] was -17.8% (inactive) and -24.2% (inactive). The compound was classed as inactive in [2]. Also, the Potency result in [3], in experiment [4], in experiment [5], in [6], in experiment [7] and in experiment [8] was “inactive” throughout. In addition, the Potency result in experiment [9], in [10], in experiment [11], in experiment [12], in [13] and in experiment [14] was “inactive” throughout. The Potency result in experiment [15] and in experiment [16] was “inactive” in each case.
With `Cn1cc(-c2ccc3nnc(C(F)(F)c4ccc5ncccc5c4)n3n2)cn1`, in experiment [1], the max response was -35.7% (inactive). In addition, the Potency result in experiment [3], in [17], in experiment [4], in experiment [5], in experiment [6] and in [7] was “inactive” in each case. Also, the Potency result in experiment [8], in [18], in [9], in [10], in [11] and in experiment [12] was “inactive” in each case. In addition, the Potency entry in experiment [13], in [14] and in experiment [15] was “inactive” in each case.
As to `CCCC(CCC)C(=O)O`, the max response in experiment [1] was 0.659% (inactive). In experiment [2], the compound was classed as inactive. The Potency result in experiment [3], in [4], in [5], in [6], in [7] and in [8] was “inactive” in each case. The Potency result in [18], in [9], in experiment [10], in [11], in [12] and in [13] was “inactive” each time. In addition, the Potency result in [14] and in [15] was “inactive” each time.
`OCCn1cc(-c2cnc3nnn(Cc4ccc5ncccc5c4)c3n2)cn1`: the max response in experiment [1] is -29.5% (inactive). The Potency result in experiment [3], in experiment [17], in [4], in [5], in experiment [6] and in [7] was “inactive” in each case. Also, the Potency result in experiment [8], in experiment [18], in experiment [9], in [10], in experiment [11] and in experiment [12] was “inactive” in each case. Also, the Potency result in experiment [13], in experiment [14], in experiment [15] and in experiment [16] was “inactive” throughout.
For the compound `CC(C)OC(=O)C1=CN(C(=O)c2ccc(F)c(F)c2)CC(C)(C)c2c1[nH]c1ccccc21`, the max response in experiment [1] was 3.45% (inactive) and -0.558% (inactive). Besides, the Potency result in experiment [3], in [17], in [4], in experiment [5], in [6] and in experiment [7] was “inactive” in each case. For the same compound, the Potency result in [8], in [18], in experiment [9], in [10], in experiment [11] and in experiment [12] was “inactive” each time. Also, the Potency result in experiment [13], in [14], in experiment [15] and in experiment [16] was “inactive” in each case.
As to `O=S(=O)(N=Cc1c(O)ccc2ccccc12)c1cccs1`, the compound was classed as inactive in [1] and in experiment [19]. The Potency result in experiment [3], in [17], in experiment [4], in [5] and in experiment [7] was “inactive” in each case.
Consider `CN(C)c1ccc(C2Nc3ccc4ccccc4c3C3=C2C(=O)CC(C)(C)C3)cc1Br` (stereo not given), for which the max response in experiment [1] was -6.99% (inactive) and -2.22% (inactive). Moreover, the Potency result in experiment [3], in [17], in experiment [4], in [5], in experiment [6] and in experiment [7] was “inactive” each time. The Potency entry in [8], in experiment [18], in experiment [9], in [10], in [11] and in experiment [12] was “inactive” each time. Moreover, the Potency result in experiment [13], in [14], in experiment [15] and in [16] was “inactive” throughout.
In the case of `C1COC(NC(C2CC2)C2CC2)=N1`, the call in [1] and in [19] was inactive. Also, the Potency result in experiment [3], in experiment [17], in experiment [4], in experiment [5], in experiment [6] and in experiment [7] was “inactive” in each case. The Potency entry in experiment [8], in experiment [18], in experiment [9], in experiment [10], in experiment [11] and in [12] was “inactive” each time. Also, the Potency result in [13], in experiment [14], in experiment [15] and in [16] was “inactive” each time.
Take `C[C@]1(c2nc3c(C(N)=O)cccc3[nH]2)CCCN1`: the max response in experiment [1] was -22% (inactive). For the same compound, the Potency result in experiment [3], in [17], in experiment [4], in experiment [5], in experiment [6] and in [7] was “inactive” in each case.
Regarding `Cc1ccc(-n2nc(C(C)(C)C)cc2NC(=O)Nc2ccc(OCCN3CCOCC3)c3ccccc23)cc1`, the max response in [1] was -5.48% (inactive). In experiment [2], the outcome was inactive. Further, the Potency entry in [3], in experiment [17], in experiment [7], in [8], in experiment [9] and in [10] was “inactive” each time. Moreover, the Potency result in experiment [11], in [12], in experiment [13], in experiment [14], in [15] and in [16] was “inactive” in each case. Besides, the Potency entry was “inactive and 23.7 µM (active)” in experiment [4]; 18.8 µM (active) in [5].
Regarding `CCN(c1ccccc1)c1cc(NC)[n+](C)c(C)n1`, the max response in experiment [1] was -7.55% (inactive). Also, the call in experiment [2] was inactive. In addition, the Potency result in [3], in [4], in [5], in experiment [6] and in experiment [7] was “inactive” each time.
In the case of `Cc1c(CCOc2ccc(C(=O)O)cc2)c2cc(Cl)ccc2n1C(c1ccccc1)c1ccccc1`, the max response in [1] is -32.3% (inactive). Further, the Potency result in [3], in experiment [17], in experiment [4], in experiment [5], in experiment [6] and in experiment [7] was “inactive” each time.
On to `CCOc1ccc(Cc2cc([C@@H]3O[C@H](CO)[C@@H](O)[C@H](O)[C@@H]3O)ccc2Cl)cc1`, for which the max response in [1] is 1.42% (inactive). Further, in experiment [2], the outcome was inactive. For the same compound, the Potency result in experiment [3], in experiment [17], in experiment [5] and in experiment [6] was “inactive” in each case.
As to `CN(C)C(=O)c1ccc(S(=O)(=O)c2ccc(NC(=O)[C@@](C)(O)C(F)(F)F)c(Cl)c2)cc1`, the call in experiment [1], in experiment [2] and in experiment [19] was inactive. In addition, the Potency result in experiment [3], in [4], in experiment [8], in [18], in experiment [9] and in experiment [10] was “inactive” each time. Also, the Potency result in [11], in experiment [12], in experiment [13] and in experiment [15] was “inactive” throughout.
